Data as given in PubChem BioAssay (EPA / NIEHS).
Activity calls are given as the source filed them. The calls were made as follows: active = hit-call score of the fitted dose curve at least 0.9, where 1 is the maximum; inactive = score below 0.9.

Assays:
[1] = read-out: C-C motif chemokine 2 (Homo sapiens) (UniProt P13500); assay: BSK_KF3CT_MCP1: BioMAP Diversity Plus: KF3CT Assay for Monocyte Chemoattractant Protein 1 (MCP1/CCL2) Biomarker Activity (AID 2283073); details: primary human keratinocytes with fibroblasts; actives raise or lower the signal
Outline: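 Human keratinocyte–foreskin fibroblast co-culture; MCP-1 measured by ELISA 24 h after dosing. Bidirectional fit vs DMSO; cytotoxicity tracked by SRB total protein in parallel cultures.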

[2] = read-out: Matrix Metallopeptidase 9 (MMP9), MMP9 (gene 4318); assay: BSK_KF3CT_MMP9: BioMAP Diversity Plus: KF3CT Assay for Matrix Metallopeptidase 9 (MMP9) Biomarker Activity (AID 2283074); details: primary human keratinocytes with fibroblasts; actives raise or lower the signal;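 as to AC50: MMP9 protein level quantified by ELISA in the co-culture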
Outline: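 MMP-9 quantified by ELISA after 24 h chemical treatment of primary human skin keratinocyte/fibroblast co-cultures; gain or loss fitted against DMSO, with parallel SRB staining (0.1% SRB, 560 nm) for overt cytotoxicity.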

[3] = read-out: urokinase plasminogen activator (uPA), PLAU (gene 5328); assay: BSK_KF3CT_uPA: BioMAP Diversity Plus: KF3CT Assay for urokinase plasminogen activator (uPA) Biomarker Activity (AID 2283075); details: primary human keratinocytes with fibroblasts; actives raise or lower the signal
Outline: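 ELISA read-out of uPA 24 h after dosing human skin keratinocytes co-cultured with foreskin fibroblasts. Signal change fitted both ways relative to DMSO; sulforhodamine B on parallel cultures marks overt cytotoxicity.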

[4] = read-out: Interleukin-1 alpha (IL1a), IL1A (gene 3552); assay: BSK_LPS_IL1a: BioMAP Diversity Plus: LPS Assay for Interleukin-1 alpha (IL1a) Biomarker Activity (AID 2283080); details: primary human HUVEC with PBMC; actives raise or lower the signal
Outline: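 Human umbilical vein endothelial cells co-cultured with PBMC and stimulated with LPS; IL-1a measured by ELISA 24 h after dosing. Bidirectional fitting against DMSO; cytotoxicity checked by SRB staining in parallel cultures.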

[5] = read-out: Monocyte Chemoattractant Protein-1 (MCP1), CCL2 (gene 6347); assay: BSK_LPS_MCP1: BioMAP Diversity Plus: LPS Assay for Monocyte Chemoattractant Protein-1 (MCP1) Biomarker Activity (AID 2283081); details: primary human HUVEC with PBMC; actives raise or lower the signal;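 as to AC50: secreted MCP-1 protein quantified by ELISA in culture supernatant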
Outline: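 Human umbilical vein endothelial cells co-cultured with PBMC, LPS-stimulated; secreted MCP-1 measured by ELISA 24 h after compound addition. Bidirectional curve fitting against DMSO baseline; SRB total-protein staining in parallel cultures for cytotoxicity.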

[6] = read-out: Transforming growth factor beta 1 (TGFb1), TGFB1 (gene 7040); assay: BSK_KF3CT_TGFb1: BioMAP Diversity Plus: KF3CT Assay for Transforming growth factor beta 1 (TGFb1) Biomarker Activity (AID 2283072); details: primary human keratinocytes with fibroblasts; actives raise or lower the signal
Outline: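 Read-out: ELISA for TGF-b1 in keratinocyte/foreskin fibroblast human skin co-culture, 24 h after dosing; bidirectional curve fit vs DMSO baseline; gain or loss of signal scored.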

CD40, CD40 (gene 958) = assay: BSK_LPS_CD40: BioMAP Diversity Plus: LPS Assay for CD40 Biomarker Activity (AID 2283076); details: primary human HUVEC with PBMC; actives raise or lower the signal
Outline: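 HUVEC plus PBMC co-culture stimulated with LPS; CD40 quantified by ELISA 24 h after compound dosing. Fitting was bidirectional relative to DMSO. SRB staining of parallel cultures flagged overt cytotoxicity.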

[7] = read-out: E-selectin (Homo sapiens) (UniProt P16581); assay: BSK_LPS_Eselectin: BioMAP Diversity Plus: LPS Assay for Eselectin Biomarker Activity (AID 2283077); details: primary human HUVEC with PBMC; actives raise or lower the signal
Outline: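 Human umbilical vein endothelial cells co-cultured with PBMC under LPS stimulation; cell-surface E-selectin measured by ELISA 24 h after dosing. Change in either direction versus DMSO, with SRB total-protein staining in parallel cultures for cytotoxicity.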

[8] = read-out: Interleukin-8 (IL8), CXCL8 (gene 3576); assay: BSK_LPS_IL8: BioMAP Diversity Plus: LPS Assay for Interleukin-8 (IL8) Biomarker Activity (AID 2283078); details: primary human HUVEC with PBMC; actives raise or lower the signal
Outline: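 Human umbilical vein endothelial cells co-cultured with PBMC, LPS-stimulated, exposed to compound for 24 h. IL-8 quantified by ELISA; fitted in both directions against DMSO, with SRB total-protein staining of parallel cultures for cytotoxicity.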

[9] = BSK_LPS_SRB: Viability Assessment in the BioMAP Diversity Plus: LPS Assay (AID 2283079); details: primary human HUVEC with PBMC;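 also: total protein by sulforhodamine B absorbance as a cytotoxicity measure; measured one day after compound addition; fitted in both directions against DMSO so loss or gain of signal counts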
Outline: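 Co-culture of human umbilical vein endothelial cells and PBMC, read 24 h after dosing. Total protein by 0.1% SRB staining after 10% TCA fixation, absorbance at 560 nm; bidirectional fit against DMSO.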

Measured: AC50

Chain of E-selectin (Homo sapiens) (P16581 whole entry, looked up): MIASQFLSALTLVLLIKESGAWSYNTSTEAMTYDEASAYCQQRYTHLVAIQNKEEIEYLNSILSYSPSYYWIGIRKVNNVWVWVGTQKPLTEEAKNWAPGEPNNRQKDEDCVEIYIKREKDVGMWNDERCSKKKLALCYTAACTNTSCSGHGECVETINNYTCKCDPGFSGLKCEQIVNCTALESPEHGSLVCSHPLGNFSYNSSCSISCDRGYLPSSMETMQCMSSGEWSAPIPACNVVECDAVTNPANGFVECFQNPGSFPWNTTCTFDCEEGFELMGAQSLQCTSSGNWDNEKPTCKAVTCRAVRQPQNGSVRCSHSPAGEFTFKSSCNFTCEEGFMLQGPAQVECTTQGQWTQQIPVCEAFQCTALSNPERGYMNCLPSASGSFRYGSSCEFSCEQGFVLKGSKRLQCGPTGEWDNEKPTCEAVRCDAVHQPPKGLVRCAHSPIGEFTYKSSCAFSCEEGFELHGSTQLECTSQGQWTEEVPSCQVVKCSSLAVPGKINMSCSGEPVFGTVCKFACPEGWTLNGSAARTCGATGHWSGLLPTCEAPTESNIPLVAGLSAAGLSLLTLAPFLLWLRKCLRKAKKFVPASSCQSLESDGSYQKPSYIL

FC(F)(I)C(F)(F)C(F)(F)C(F)(F)C(F)(F)C(F)(F)I
active: [1] 6.01 µM [middle of 5 runs] | [2] 8.17 µM [middle of 5 runs] | [3] 11.7 µM [middle of 5 runs] | [4] 18 µM [middle of 5 runs] | [5] 36.5 µM [middle of 5 runs]

CC(C)CCCCCCOC(=O)CCCCC(=O)OCCCCCCC(C)C
inactive: all assays above

CCCCCCCC(=O)O
inactive: all assays above

CCOC(=O)CC(O)(CC(=O)OCC)C(=O)OCC
inactive: all assays above

CCCCCCCCCCCCCC[N+](C)(C)C
active: [6] 0.925 µM | [1] 8.89 µM | [2] 3.52 µM | [3] 4.33 µM | CD40, CD40 (gene 958) 4.57 µM | [7] 10 µM | [8] 10.9 µM | [9] 5.37 µM | [4] 1.76 µM | [5] 5.01 µM

CCCCCCCCOC(=O)CCCCCCCCC(=O)OCCCCCCCC
inactive: all assays above

Oc1cccc(O)c1
not listed: [6]
inactive: all other assays above

C=C(C)C(=O)OCCC(F)(F)C(F)(F)C(F)(F)C(F)(F)C(F)(F)C(F)(F)F
inactive: all assays above

Cc1cc(C)c(O)c(C)c1
inactive: all assays above

NC(=O)N1C(=O)C(C(=O)c2cc(Cl)cs2)c2cc(F)c(Cl)cc21 (stereo not drawn)
active: [6] 7.48 µM | [2] 4.33 µM | [3] 12.5 µM | CD40, CD40 (gene 958) 17.7 µM | [7] 1.47 µM | [9] 20 µM | [4] 20 µM | [5] 5.47 µM
inactive: [1] | [8]

Oc1cc2ccccc2c2ccccc12
active: [6] 6.02 µM | [1] 6.26 µM | [2] 5.66 µM | [3] 7.13 µM | CD40, CD40 (gene 958) 5.93 µM | [7] 11.1 µM | [8] 12.6 µM | [9] 12.1 µM | [4] 7.63 µM | [5] 11.1 µM

C[C@@H]1C[C@H]2[C@@H]3CCC4=CC(=O)C=C[C@]4(C)[C@@]3(F)[C@@H](O)C[C@]2(C)[C@@]1(O)C(=O)COP(=O)(O)O
inactive: all assays above

O=C(O)c1ccccc1C(c1ccc(O)cc1)c1ccc(O)cc1
inactive: all assays above

Cc1cc(CCN2CCN(c3nsc4ccccc34)CC2)cc2c1NC(=O)CC2(C)C
active: [6] 13.2 µM | [1] 28.8 µM | [2] 16.5 µM | [3] 13.4 µM | CD40, CD40 (gene 958) 14.3 µM | [7] 30 µM | [8] 19.5 µM | [9] 32.8 µM | [4] 10.3 µM | [5] 26.8 µM

NC(=O)N(O)[C@@H]1C=C[C@H](Oc2cccc(Oc3ccc(F)cc3)c2)C1
active: [9] 3.97 µM
inactive: all other assays above

CCCOc1sc(C(=O)N2CCC(c3cc(CN)ccc3F)CC2)c(C)c1Br
active: [6] 8.97 µM | [1] 9.27 µM | [2] 5.74 µM | [3] 10.2 µM | CD40, CD40 (gene 958) 7.91 µM | [7] 11.1 µM | [8] 13.6 µM | [9] 5.93 µM | [4] 8.61 µM | [5] 9.2 µM

NCC(F)(F)C(F)(F)C(F)(F)C(F)(F)C(F)(F)C(F)(F)C(F)(F)F
not listed: [6]
inactive: all other assays above

ClC1=C(Cl)C(Cl)(Cl)C(Cl)=C1Cl
active: [6] 9.02 µM | [1] 9.19 µM | [2] 9.06 µM | [3] 10.7 µM | CD40, CD40 (gene 958) 10.2 µM | [7] 11.9 µM | [8] 13.9 µM | [9] 11.4 µM | [4] 10.1 µM | [5] 12.3 µM

CCCCCCCCC(=O)O
inactive: all assays above

CC(O)CO (stereo not drawn)
inactive: all assays above

CCCCC(CC)COC(=O)CCCCC(=O)OCc1ccccc1 (stereo not drawn)
inactive: all assays above

CC[C@H](c1ccc(O)cc1)[C@@H](CC)c1ccc(O)cc1
active: [6] 29.8 µM | [1] 32.7 µM | [2] 19.4 µM | [3] 35 µM | CD40, CD40 (gene 958) 17.4 µM | [7] 33.8 µM | [8] 35.1 µM | [9] 31.5 µM | [4] 31.3 µM | [5] 33.8 µM

Cc1oc(-c2ccccc2)nc1CCOc1ccc(C[C@H](Nc2ccccc2C(=O)c2ccccc2)C(=O)O)cc1
active: [6] 7.38 µM | [1] 5.22 µM | [2] 6.66 µM | [3] 7.7 µM | CD40, CD40 (gene 958) 30.2 µM | [7] 30.8 µM | [8] 29.1 µM | [9] 20.6 µM | [4] 20 µM | [5] 16.1 µM

O=C(O)Cc1cc(I)c(Oc2cc(I)c(O)c(I)c2)c(I)c1
inactive: [7] | [9]
active: [6] 8.34 µM | [1] 11 µM | [2] 8.62 µM | [3] 18.8 µM | CD40, CD40 (gene 958) 14.7 µM | [8] 20.5 µM | [4] 21.2 µM | [5] 23.9 µM

c1ccc2cc3c(ccc4ccccc43)cc2c1
inactive: all assays above

N#C[C@@H]1CC(F)(F)CN1C(=O)CNC1CC2CCC(C1)N2c1ncccn1 (stereo partly drawn)
active: CD40, CD40 (gene 958) 4.2 µM
inactive: all other assays above

Nc1cccc2c(N)cccc12
inactive: all assays above

OC1CCC(C2CCCCC2)CC1 (stereo not drawn)
inactive: all assays above

CCCCCCCCCCCCc1ccccc1S(=O)(=O)O
active: [6] 12.4 µM | [1] 24.3 µM | [2] 12 µM | [3] 28 µM
inactive: all other assays above

CCCCOCCO
inactive: all assays above

CC(C)(C)c1cc(C(C)(C)C)c(O)c(C(C)(C)C)c1
active: [2] 36.2 µM
inactive: all other assays above

CCCOC(=O)c1ccc(O)cc1
inactive: all assays above

O=c1c(-c2ccc(O)cc2)coc2cc(O)ccc12
active: [2] 20 µM | [5] 20 µM
inactive: all other assays above
